Experimental data as given in PubChem BioAssay (EPA / NIEHS).
The source made the active and inactive calls. How the source made its calls: active means hit-call score of the fitted dose curve at least 0.9, where 1 is the maximum; inactive means score below 0.9.

What was measured:
Details in all cases: mRNA level, 48 h; actives raise or lower the signal
[1] = read-out: Intercellular Adhesion Molecule 1 (ICAM1), ICAM1 (gene 3383); test: LTEA_HepaRG_ICAM1: Life Technologies and Expression Analysis (LTEA) Assay for Intercellular Adhesion Molecule 1 (ICAM1) using HepaRG (AID 2283507)
Summary of the method: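 Differentiated human HepaRG cells in serum-free induction medium exposed 48 h in duplicate to 8 half-log concentrations (top 100 uM, 0.5% DMSO). ICAM1 mRNA quantified by TaqMan qRT-PCR, normalized to ACTB, GAPDH and POLR2A; bidirectional fitting versus DMSO.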

[2] = read-out: Insulin-like growth factor-binding protein 1 (IGFBP1), IGFBP1 (gene 3484); test: LTEA_HepaRG_IGFBP1: Life Technologies and Expression Analysis (LTEA) Assay for Insulin-like growth factor-binding protein 1 (IGFBP1) using HepaRG (AID 2283508)
Summary of the method: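 HepaRG cells, plated 48 h then switched to serum-free induction medium, exposed in duplicate for 48 h to 8-point half-log series from 100 uM in 0.5% DMSO. mRNA measured by qRT-PCR, normalized to ACTB/GAPDH/POLR2A; bidirectional fit versus DMSO.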

[3] = read-out: Interleukin 6 (IL6), IL6 (gene 3569); test: LTEA_HepaRG_IL6: Life Technologies and Expression Analysis (LTEA) Assay for Interleukin 6 (IL6) using HepaRG (AID 2283509)
Summary of the method: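 Transcript levels, normalized to three housekeeping genes, were quantified by qRT-PCR after 48 h chemical treatment of HepaRG cells. Eight-point half-log series from 100 uM in 0.5% DMSO, duplicates. Fitted both directions against DMSO baseline.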

[4] = read-out: Interleukin 6 Receptor (IL6R), IL6R (gene 3570); test: LTEA_HepaRG_IL6R: Life Technologies and Expression Analysis (LTEA) Assay for Interleukin 6 Receptor (IL6R) using HepaRG (AID 2283510);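 on AC50: TaqMan qRT-PCR signal normalized to ACTB GAPDH and POLR2A housekeeping genes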
Summary of the method: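 HepaRG, 48 h exposure, 8-pt half-log series, top 100 uM, 0.5% DMSO vehicle, duplicates. Read-out: TaqMan qRT-PCR of IL6R transcript, housekeeping-gene normalized. Gain or loss fitted relative to DMSO baseline.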

[5] = read-out: Potassium channel subfamily K member 1 (KCNK1), KCNK1 (gene 3775); test: LTEA_HepaRG_KCNK1: Life Technologies and Expression Analysis (LTEA) Assay for Potassium channel subfamily K member 1 (KCNK1) using HepaRG (AID 2283511)
Summary of the method: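 KCNK1 transcript measured by TaqMan qRT-PCR against three housekeeping genes, after HepaRG cells were treated 48 h with eight half-log concentrations (top 100 uM, 0.5% DMSO). Curves fitted bidirectionally relative to vehicle.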

[6] = read-out: Keratin 19 (KRT19), KRT19 (gene 3880); test: LTEA_HepaRG_KRT19: Life Technologies and Expression Analysis (LTEA) Assay for Keratin 19 (KRT19) using HepaRG (AID 2283512)
Summary of the method: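 Differentiated HepaRG cells in serum-free induction medium, exposed 48 h in duplicate to 8 half-log concentrations up to 100 uM in 0.5% DMSO. KRT19 mRNA by qRT-PCR, normalized to ACTB, GAPDH, POLR2A; bidirectional fit vs DMSO.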

[7] = read-out: JUN Transcription Factor, JUN (gene 3725); test: LTEA_HepaRG_JUN: Life Technologies and Expression Analysis (LTEA) Assay for JUN Transcription Factor using HepaRG (AID 2283513)
Summary of the method: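 HepaRG, 48 h exposure, 8-pt half-log series top 100 uM, 0.5% DMSO, duplicate. JUN mRNA by qRT-PCR (Fluidigm), housekeeping-normalized (ACTB/GAPDH/POLR2A); bidirectional curve fit vs DMSO baseline.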

[8] = read-out: Lipase C (LIPC), LIPC (gene 3990); test: LTEA_HepaRG_LIPC: Life Technologies and Expression Analysis (LTEA) Assay for Lipase C (LIPC) using HepaRG (AID 2283514)
Summary of the method: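 LIPC expression was quantified by qRT-PCR against three housekeeping genes (ACTB, GAPDH, POLR2A). Differentiated human HepaRG cells received eight half-log doses (top 100 uM, 0.5% DMSO) in duplicate for 48 h; fitting bidirectional relative to DMSO.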

[9] = read-out: Lipoprotein lipase (LPL), LPL (gene 4023); test: LTEA_HepaRG_LPL: Life Technologies and Expression Analysis (LTEA) Assay for Lipoprotein lipase (LPL) using HepaRG (AID 2283515)
Summary of the method: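 LPL transcript levels quantified by TaqMan qRT-PCR against three housekeeping genes after 48 h chemical treatment of HepaRG cells. Eight-point half-log series from 100 uM in 0.5% DMSO, tested in duplicate; bidirectional fitting versus vehicle.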

[10] = read-out: MicroRNA 122 (MIR122), gene 406906; test: LTEA_HepaRG_MIR122: Life Technologies and Expression Analysis (LTEA) Assay for MicroRNA 122 (MIR122) using HepaRG (AID 2283516); further: the transcript read is the microRNA miR-122
Summary of the method: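 qRT-PCR read-out (TaqMan, Fluidigm array), normalized to three housekeeping genes; HepaRG cells dosed 48 h at 8 concentrations up to 100 uM in 0.5% DMSO, duplicate; gain or loss fitted against DMSO baseline.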

[11] = read-out: matrix metalloproteinase-10 (MMP10), MMP10 (gene 4319); test: LTEA_HepaRG_MMP10: Life Technologies and Expression Analysis (LTEA) Assay for matrix metalloproteinase-10 (MMP10) using HepaRG (AID 2283517)
Summary of the method: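 Expression measured by TaqMan qRT-PCR with ACTB/GAPDH/POLR2A normalisation after 48 h chemical exposure of HepaRG cells. Eight half-log concentrations, top 100 uM, 0.5% DMSO vehicle, duplicates; gain or loss fitted against vehicle.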

MYC, MYC (gene 4609) = test: LTEA_HepaRG_MYC: Life Technologies and Expression Analysis (LTEA) Assay for MYC using HepaRG (AID 2283518)
Summary of the method: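 Differentiated HepaRG cells exposed 48 h in serum-free induction medium to 8 concentrations (top 100 uM, half-log steps; 0.5% DMSO), duplicate. MYC mRNA measured by Fluidigm qRT-PCR, normalized to ACTB, GAPDH, POLR2A; bidirectional fit versus DMSO.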

[12] = read-out: Paternally Expressed 10 (PEG10), PEG10 (gene 23089); test: LTEA_HepaRG_PEG10: Life Technologies and Expression Analysis (LTEA) Assay for Paternally Expressed 10 (PEG10) using HepaRG (AID 2283520);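 on AC50: PEG10 transcript by qRT-PCR normalised to ACTB GAPDH and POLR2A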
Summary of the method: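 qRT-PCR read-out: PEG10 mRNA normalised to three housekeeping genes, fitted bidirectionally against 0.5% DMSO vehicle. HepaRG cells received test chemicals for 48 h in serum-free induction medium, 8 points, top 100 uM, half-log steps.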

[13] = read-out: Nuclear factor NF-kappa-B p105 subunit (Homo sapiens) (UniProt P19838); test: LTEA_HepaRG_NFKB1: Life Technologies and Expression Analysis (LTEA) Assay for Nuclear Factor Kappa B Subunit 1 (NFKB1) using HepaRG (AID 2283521);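 further: TaqMan qRT-PCR transcript normalised to ACTB GAPDH and POLR2A housekeeping genes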
Summary of the method: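 Human HepaRG cells receive eight half-log concentrations, highest 100 uM, for 48 h. NFKB1 expression is then quantified by qRT-PCR and analysed for up- or down-regulation relative to 0.5% DMSO vehicle.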

[14] = read-out: Protein phosphatase 2A (PPP2R4), PTPA (gene 5524); test: LTEA_HepaRG_PPP2R4: Life Technologies and Expression Analysis (LTEA) Assay for Protein phosphatase 2A (PPP2R4) using HepaRG (AID 2283522)
Summary of the method: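 HepaRG, 48 h exposure, 8-pt half-log series from 100 uM, 0.5% DMSO vehicle, duplicates. Readout: PPP2R4 mRNA, Fluidigm qRT-PCR, housekeeping-normalized. Bidirectional curve fit vs DMSO baseline.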

[15] = read-out: Phosphatase and tensin (PTEN), PTEN (gene 5728); test: LTEA_HepaRG_PTEN: Life Technologies and Expression Analysis (LTEA) Assay for Phosphatase and tensin (PTEN) using HepaRG (AID 2283523)
Summary of the method: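 Read-out: TaqMan qRT-PCR of PTEN transcript, normalized to three housekeeping genes, fitted in both directions against 0.5% DMSO. Differentiated human HepaRG cultures received chemicals for 48 h, eight-point half-log series topping at 100 uM.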

[16] = read-out: solute carrier (SLC22A1), SLC22A1 (gene 6580); test: LTEA_HepaRG_SLC22A1: Life Technologies and Expression Analysis (LTEA) Assay for solute carrier (SLC22A1) using HepaRG (AID 2283524)
Summary of the method: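 Transcript level of SLC22A1 quantified by qRT-PCR (normalized to three housekeeping genes) after 48 h chemical exposure of HepaRG cells, eight concentrations up to 100 µM, half-log steps, 0.5% DMSO vehicle. Gain or loss relative to DMSO fitted bidirectionally.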

[17] = read-out: Pyruvate Dehydrogenase Kinase 4 (PDK4), PDK4 (gene 5166); test: LTEA_HepaRG_PDK4: Life Technologies and Expression Analysis (LTEA) Assay for Pyruvate Dehydrogenase Kinase 4 (PDK4) using HepaRG (AID 2283525)
Summary of the method: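 Readout is qRT-PCR of PDK4 transcript, normalized to three housekeeping genes, with bidirectional fitting against 0.5% DMSO vehicle. Differentiated HepaRG cells were treated 48 h in serum-free induction medium, duplicate wells, eight-point half-log series topping at 100 uM.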

[18] = read-out: matrix metalloproteinase-3 (MMP3), MMP3 (gene 4314); test: LTEA_HepaRG_MMP3: Life Technologies and Expression Analysis (LTEA) Assay for matrix metalloproteinase-3 (MMP3) using HepaRG (AID 2283519)
Summary of the method: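 Fluidigm-based TaqMan qRT-PCR, normalized to ACTB, GAPDH and POLR2A and fitted bidirectionally versus 0.5% DMSO, measured transcript levels. Treatment: duplicate 48 h exposures of HepaRG cells, ~100,000/well, to eight half-log concentrations topping at 100 uM.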

Measured: AC50

Chain of Nuclear factor NF-kappa-B p105 subunit (Homo sapiens) (P19838 whole entry, looked up): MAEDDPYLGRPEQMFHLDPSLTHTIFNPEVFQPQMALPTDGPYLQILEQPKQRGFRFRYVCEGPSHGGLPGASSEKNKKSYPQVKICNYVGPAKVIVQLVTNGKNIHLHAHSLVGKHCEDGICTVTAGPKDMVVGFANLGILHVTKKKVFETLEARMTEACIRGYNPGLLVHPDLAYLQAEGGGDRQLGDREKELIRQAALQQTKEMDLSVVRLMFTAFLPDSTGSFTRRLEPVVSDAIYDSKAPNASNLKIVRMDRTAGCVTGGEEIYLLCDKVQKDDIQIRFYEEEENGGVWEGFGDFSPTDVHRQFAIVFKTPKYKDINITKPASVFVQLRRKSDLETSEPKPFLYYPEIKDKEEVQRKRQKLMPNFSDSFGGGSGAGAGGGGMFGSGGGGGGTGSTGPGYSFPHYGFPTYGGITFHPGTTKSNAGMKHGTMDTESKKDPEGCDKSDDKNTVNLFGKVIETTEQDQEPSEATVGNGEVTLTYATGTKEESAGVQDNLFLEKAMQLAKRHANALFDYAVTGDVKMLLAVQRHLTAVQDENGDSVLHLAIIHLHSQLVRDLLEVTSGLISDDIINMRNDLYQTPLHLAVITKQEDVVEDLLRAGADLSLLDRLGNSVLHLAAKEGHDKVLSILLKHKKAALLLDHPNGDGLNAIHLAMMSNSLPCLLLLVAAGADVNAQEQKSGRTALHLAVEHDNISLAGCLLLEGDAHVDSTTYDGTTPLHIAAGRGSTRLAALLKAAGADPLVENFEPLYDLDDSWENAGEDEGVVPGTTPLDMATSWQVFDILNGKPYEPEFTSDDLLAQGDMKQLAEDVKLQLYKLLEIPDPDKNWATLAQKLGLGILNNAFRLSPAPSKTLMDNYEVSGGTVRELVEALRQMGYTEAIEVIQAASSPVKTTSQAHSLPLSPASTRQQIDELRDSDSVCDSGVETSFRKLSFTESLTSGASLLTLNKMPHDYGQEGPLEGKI

CC(=NC#N)N(C)Cc1ccc(Cl)nc1
inactive: [1] | [2] | [3] | [4] | [5] | [6] | [7] | [8] | [9] | [10] | [11] | MYC, MYC (gene 4609) | [12] | [13] | [14] | [15] | [16] | [17]

CCOP(=O)(NC(C)C)Oc1ccc(SC)c(C)c1 (configuration not stated)
inactive: [1] | [2] | [3] | [4] | [5] | [6] | [7] | [8] | [9] | [10] | [11] | MYC, MYC (gene 4609) | [18] | [13] | [14] | [15] | [16] | [17]
active: [12] 50 µM

N#CSCSC#N
active: [4] 68.4 µM | [6] 90.1 µM | [8] 93.7 µM | [9] 78.1 µM | [10] 65.1 µM | [11] 83 µM | [16] 74.2 µM
inactive: [1] | [2] | [3] | [5] | [7] | MYC, MYC (gene 4609) | [12] | [13] | [14] | [15] | [17]

CN1COCN(Cc2cnc(Cl)s2)C1=N[N+](=O)[O-]
inactive: [1] | [2] | [3] | [4] | [5] | [6] | [7] | [8] | [9] | [10] | [11] | MYC, MYC (gene 4609) | [12] | [13] | [14] | [15] | [16] | [17]

CCOP(=O)(SC(C)CC)N1CCSC1=O (configuration not stated)
active: [8] 25.6 µM | [12] 26.2 µM | [17] 21.7 µM
inactive: [1] | [2] | [3] | [4] | [5] | [6] | [7] | [9] | [10] | MYC, MYC (gene 4609) | [18] | [14] | [15] | [16]

CCc1cnc(C2=NC(C)(C(C)C)C(=O)N2)c(C(=O)O)c1 (configuration not stated)
inactive: [1] | [2] | [3] | [4] | [5] | [6] | [7] | [8] | [9] | [10] | [11] | MYC, MYC (gene 4609) | [12] | [14] | [15] | [16] | [17]
